Reference: PubChem BioAssay (NCI)
Compounds without any hit were thinned out: in the full panel of roughly 79,000, 15% have a hit. Calls of active or inactive are those of the source. No stated cut-off is given here; in the data, active means growth inhibition above about 70%; inactive means the rest.

Experiments:
[1] = NCI Yeast Anticancer Drug Screen. Data for the rad50 strain (AID 155);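 further: 0% = growth of vehicle-only cultures of the same strain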; settings: S. cerevisiae rad50 strain growth inhibition, hits give high values
Procedure, shortened: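 Compounds were tested on a yeast strain with an engineered DNA damage repair alteration; the reported value is growth inhibition normalised to vehicle treatment.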

[2] = NCI Yeast Anticancer Drug Screen. Data for the mec2-1 strain (AID 157); settings: S. cerevisiae mec2-1 strain, hits give high values
Procedure, shortened: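 Compounds were applied to mec2-1 yeast cells. Their growth was then compared with that of vehicle-treated cultures to give growth inhibition.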

[3] = NCI Yeast Anticancer Drug Screen. Data for the sgs1 mgt1 strain (AID 161);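 further: 0% = growth of cultures given vehicle only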; settings: S. cerevisiae sgs1 mgt1 strain, hits give high values
Procedure, shortened: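 Growth of a repair-deficient yeast mutant was monitored after compound treatment and expressed as inhibition relative to vehicle-treated cultures.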

[4] = NCI Yeast Anticancer Drug Screen. Data for the cln2 rad14 strain (AID 165);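 further: 0% = growth equal to vehicle treated cultures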; settings: S. cerevisiae cln2 rad14 strain, hits give high values
Procedure, shortened: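 Strain: cln2 rad14 yeast, altered in cell cycle control and DNA damage repair. Read-out: growth inhibition vs vehicle.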

[5] = NCI Yeast Anticancer Drug Screen. Data for the mlh1 rad18 strain (AID 175); settings: S. cerevisiae mlh1 rad18 strain growth inhibition, hits give high values
Procedure, shortened: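 A repair-deficient yeast strain is exposed to test compound, and growth is scored relative to vehicle-treated controls.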

[6] = NCI Yeast Anticancer Drug Screen. Data for the bub3 strain (AID 167); settings: S. cerevisiae bub3 mutant strain, hits give high values
Procedure, shortened: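 Growth of a checkpoint-deficient yeast mutant is measured after compound exposure. Values represent inhibition relative to vehicle.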

[7] = at 5.0 µM (retest, dose inferred, filed as 0.5)
[8] = at 50.0 µM (retest, dose inferred, filed as 5.0)

Measured: growth inhibition

COc1cc2c(c(OC)c1OC)-c1ccc(SC)c(=O)cc1[C@@H](NC1OC(COC(C)=O)C(OC(C)=O)C(OC(C)=O)C1OC(C)=O)CC2 (stereo partly drawn)
inactive: [1]; [7] 0% | [1]; [8] -3% | [1]; at 50.0 µM -1.6% | [2]; [7] -1% | [2]; [8] -3% | [2]; at 50.0 µM 2.55% | [3]; [7] 1% | [3]; [8] 5% | [3]; at 50.0 µM 9.45% | [4]; [7] 3% | [4]; [8] -14% | [5]; [7] 0% | [5]; [8] -3% | [5]; at 50.0 µM 7.15%
active: [4]; at 50.0 µM 74.2%

OCC(O)C(OC1OC(CO)C(O)C(O)C1O)C(O)C(/C=N/Nc1ccc(Br)cc1)=N/Nc1ccc(Br)cc1 (stereo not drawn)
inactive: [1]; [7] -3% | [2]; [7] -11% | [3]; [7] 2% | [4]; [7] -41% | [5]; [7] 13%
active: [1]; [8] 98% | [1]; at 50.0 µM 99.3% | [2]; [8] 98% | [2]; at 50.0 µM 98.5% | [3]; [8] 99% | [3]; at 50.0 µM 98.5% | [4]; [8] 99% | [4]; at 50.0 µM 98.9% | [5]; [8] 98% | [5]; at 50.0 µM 98.5%

Oc1ccccc1C(c1ccccc1O)C(Cl)(Cl)Cl
active: [1]; [7] 94% | [1]; [8] 96% | [1]; at 50.0 µM 95.7% | [2]; [7] 96% | [2]; [8] 97% | [2]; at 50.0 µM 98.5% | [3]; [7] 94% | [3]; [8] 96% | [3]; at 50.0 µM 97.3% | [6]; [7] 84% | [6]; [8] 96% | [6]; at 50.0 µM 98.2% | [5]; [7] 91% | [5]; [8] 96% | [5]; at 50.0 µM 98%

CCCCCCCC/C=C\CCCCCCCCN1CCOCC1
active: [1]; at 50.0 µM 99.2% | [2]; at 50.0 µM 99.3% | [3]; at 50.0 µM 99.2% | [4]; at 50.0 µM 97.5% | [5]; at 50.0 µM 99.2%
inactive: [1]; [7] -2% | [1]; [8] -2% | [2]; [7] 0% | [2]; [8] -2% | [3]; [7] -4% | [3]; [8] 5% | [4]; [7] 11% | [4]; [8] 3% | [5]; [7] -3% | [5]; [8] 1%

CCCCCCCCCCCCCCSC(=NC)NC
active: [1]; [7] 99% | [1]; [8] 99% | [1]; at 50.0 µM 99.5% | [2]; [7] 99% | [2]; [8] 99% | [2]; at 50.0 µM 99.8% | [3]; [7] 100% | [3]; [8] 99% | [3]; at 50.0 µM 99.5% | [6]; [7] 99% | [6]; [8] 99% | [6]; at 50.0 µM 99.5% | [5]; [7] 98% | [5]; [8] 99% | [5]; at 50.0 µM 99.4%

COc1ccccc1NC(=O)CC(=O)N1N=C(C)C(N=Nc2ccc(C(=O)O)cc2)C1=O (stereo not drawn)
inactive: [1]; [7] 2% | [1]; [8] -1% | [1]; at 50.0 µM 0% | [2]; [7] 0% | [2]; [8] -2% | [2]; at 50.0 µM -4% | [3]; [7] -4% | [3]; [8] -20% | [3]; at 50.0 µM 2.65% | [6]; [7] 1% | [6]; [8] 16% | [6]; at 50.0 µM -1.05% | [5]; [7] 1% | [5]; [8] 1% | [5]; at 50.0 µM 2.3%

Cc1occc1C(=S)Nc1ccc(Cl)c(C(=O)OCC2CC2)c1
inactive: [1]; [7] -14% | [1]; [8] -3% | [2]; [7] -21% | [2]; [8] 5% | [4]; [7] 2% | [4]; [8] 62% | [6]; [7] -3% | [6]; [8] 17% | [5]; [7] -2% | [5]; [8] 8% | [5]; at 50.0 µM 16.2%
active: [1]; at 50.0 µM 84.8% | [2]; at 50.0 µM 86% | [4]; at 50.0 µM 82.5% | [6]; at 50.0 µM 80.2%

O=C(O)C(c1ccc(Cl)cc1)c1ccc(Cl)cc1
active: [1]; [8] 98% | [1]; at 50.0 µM 95.3% | [2]; [8] 98% | [2]; at 50.0 µM 95.5% | [3]; [8] 99% | [3]; at 50.0 µM 91.9% | [4]; [8] 97% | [4]; at 50.0 µM 92.5% | [5]; [8] 96% | [5]; at 50.0 µM 95.8%
inactive: [1]; [7] 10% | [2]; [7] 9% | [3]; [7] 7% | [4]; [7] 6% | [5]; [7] 13%

COC(OC)(c1ccccc1)C(I)I
active: [1]; [7] 100% | [1]; [8] 100% | [1]; at 50.0 µM 99% | [2]; [7] 100% | [2]; [8] 100% | [2]; at 50.0 µM 99.4% | [4]; [7] 100% | [4]; [8] 99% | [4]; at 50.0 µM 99.5% | [6]; [7] 100% | [6]; [8] 100% | [6]; at 50.0 µM 99.3% | [5]; [7] 100% | [5]; [8] 99% | [5]; at 50.0 µM 99.5%

c1ccc(/C(=N\Nc2nc3ccccc3s2)c2ccccn2)cc1
inactive: [1]; [7] 0% | [2]; [7] 9% | [3]; [7] -6% | [4]; [7] -17% | [6]; [7] -6% | [5]; [7] 11%
active: [1]; [8] 88% | [1]; at 50.0 µM 71.7% | [2]; [8] 79% | [2]; at 50.0 µM 73.5% | [3]; [8] 90% | [3]; at 50.0 µM 75.4% | [4]; [8] 75% | [4]; at 50.0 µM 79.7% | [6]; [8] 87% | [6]; at 50.0 µM 78.7% | [5]; [8] 89% | [5]; at 50.0 µM 81.3%

O=C1SCCN1/N=C/c1ccc([N+](=O)[O-])o1
inactive: [1]; [7] 30% | [3]; [7] 34% | [4]; [7] 2% | [4]; [8] 68% | [4]; at 50.0 µM 50.7% | [6]; [7] 10% | [6]; at 50.0 µM 64.6% | [5]; [7] 51%
active: [1]; [8] 85% | [1]; at 50.0 µM 85.8% | [3]; [8] 92% | [3]; at 50.0 µM 93.3% | [6]; [8] 80% | [5]; [8] 94% | [5]; at 50.0 µM 92%
